According to PubChem BioAssay AID624094 (National Center for Advancing Translational Sciences (NCATS), 2012):
Records with an inconclusive call do not appear. Active and inactive are the calls of the source. Calls come from the whole dose curve; as a rule, active = well fitted inhibition curve with a large enough effect; inconclusive = small, poorly fitted or top-dose-only effect; inactive = flat fitted curve, though single readings scatter.

Biological target: Dual specificity protein kinase CLK4 (Homo sapiens) (UniProt Q9HAZ1)
Assay: Confirmation Assay for Inhibitors of Clk4 (Kinase-Glo Assay): KU probe
Conditions: recombinant Clk4, Kinase-Glo ATP luminescence; series mostly up to 76.9 µM
Method in brief: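 Read-out was Kinase-Glo luciferase luminescence of ATP left after 4.5 h room-temperature reaction. Final conditions: Clk4 25 nM, ATP 1 uM, RS peptide 100 uM, 25 mM Tris pH 7.5, 10 mM MgCl2, 0.5 mM EGTA, 2.5 mM DTT, 0.01% Triton X-100.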

Chain of Dual specificity protein kinase CLK4 (Homo sapiens) (Q9HAZ1 whole entry, looked up): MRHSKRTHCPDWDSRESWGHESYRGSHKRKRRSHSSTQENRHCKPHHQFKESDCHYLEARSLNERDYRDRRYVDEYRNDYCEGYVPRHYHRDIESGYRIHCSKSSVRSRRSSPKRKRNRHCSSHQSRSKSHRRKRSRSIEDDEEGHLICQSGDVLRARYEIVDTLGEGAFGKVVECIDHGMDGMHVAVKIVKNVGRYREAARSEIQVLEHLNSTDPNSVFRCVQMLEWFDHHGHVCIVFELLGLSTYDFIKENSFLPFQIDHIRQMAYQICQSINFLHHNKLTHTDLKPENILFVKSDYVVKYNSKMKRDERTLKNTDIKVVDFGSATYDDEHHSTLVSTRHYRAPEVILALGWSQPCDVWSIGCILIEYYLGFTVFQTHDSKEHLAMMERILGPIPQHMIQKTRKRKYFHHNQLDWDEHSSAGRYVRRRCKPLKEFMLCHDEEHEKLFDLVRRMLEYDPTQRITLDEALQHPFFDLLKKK

**Q.** For `Clc1ccc(CNc2cc(-c3ccc4c(c3)OCO4)ncn2)cc1Cl`, which Potency is on record?
**A.** 4.63 µM (active)

**Q.** `Clc1ccc(CNc2nccc(-c3ccc4c(c3)OCO4)n2)cc1` was tested. Which Potency did it give?
**A.** 0.0519 µM (active)

**Q.** `Clc1ccc(CNc2ncncc2-c2ccc3c(c2)OCO3)cc1` was tested. Which Potency did it give?
**A.** 5.82 µM (active)

**Q.** `CC(C)(C)CNc1ncnc2ccc(-c3ccc4c(c3)OCO4)cc12` was tested. Which Potency did it give?
**A.** 0.0654 µM (active)

**Q.** For `Fc1ccc(CNc2ccnc(-c3ccc4c(c3)OCO4)n2)cc1F`, which Potency is on record?
**A.** 18.4 µM (active)

**Q.** For `c1nc(NCC2CCOC2)c2cc(-c3ccc4c(c3)OCO4)ccc2n1` (centres undefined), which Potency is on record?
**A.** 0.0582 µM (active)

**Q.** With `c1ccc2ncc(CNc3ccnc(-c4ccc5c(c4)OCO5)n3)cc2c1` as the compound, how does the Potency read?
**A.** 29.2 µM (active)

**Q.** Which Potency does the source give for `COc1cccc(-c2nccc(NCc3ccc(Cl)c(Cl)c3)n2)c1` here?
**A.** 14.6 µM (active)

**Q.** For `Clc1ccc(CNc2ccnc(-c3ccc4c(c3)OCO4)n2)cc1Cl`, which Potency is on record?
**A.** 13 µM (active)

**Q.** `Fc1cncc(CNc2ccnc(-c3ccc4c(c3)OCO4)n2)c1` was tested. Which Potency did it give?
**A.** 8.23 µM (active)

**Q.** `Brc1cncc(CNc2ccnc(-c3ccc4c(c3)OCO4)n2)c1` was tested. Which Potency did it give?
**A.** 8.23 µM (active)

**Q.** `CN(C)c1ccc(-c2nccc(NCc3ccccc3)n2)cc1` was tested. Which Potency did it give?
**A.** inactive

**Q.** For `c1nc(NCC2CCCOC2)c2cc(-c3ccc4c(c3)OCO4)ccc2n1` (centres undefined), which Potency is on record?
**A.** 0.0654 µM (active)

**Q.** `Cc1ccc(CNc2ccnc(-c3cccc(C#N)c3)n2)cc1` was tested. Which Potency did it give?
**A.** 23.2 µM (active)

**Q.** With `Clc1ccc(CNc2ccnc(-c3cccnc3)n2)cc1Cl` as the compound, how does the Potency read?
**A.** 13 µM (active)

**Q.** Which Potency does the source give for `COc1ccc(-c2ccnc(NCc3ccc(Cl)cc3)n2)cc1` here?
**A.** 0.184 µM (active)

**Q.** `Fc1ccc(CNc2ccnc(-c3ccc4c(c3)OCO4)n2)cc1Cl` was tested. Which Potency did it give?
**A.** 5.19 µM (active)

**Q.** `Cc1c(-c2ccnc(NCc3cccnc3)n2)sc(=O)n1C` was tested. Which Potency did it give?
**A.** 0.0463 µM (active)

**Q.** How did the Potency turn out when `Cc1noc(C)c1-c1nccc(NCc2ccc(Cl)cc2)n1` was run?
**A.** inactive

**Q.** Which Potency does the source give for `FC(F)(F)c1cc(Br)cc(Nc2nccc(-c3ccc4c(c3)OCO4)n2)c1` here?
**A.** 0.13 µM (active)

**Q.** How did the Potency turn out when `Cc1csc(CNc2ncnc3ccc(-c4ccc(C(=O)O)o4)cc23)n1` was run?
**A.** 0.292 µM (active)

**Q.** With `c1nc(NCC2CCCCO2)c2cc(-c3ccc4c(c3)OCO4)ccc2n1` (centres undefined) as the compound, how does the Potency read?
**A.** 0.0292 µM (active)

**Q.** For `c1ccc(CNc2ccnc(-c3ccc4c(c3)OCO4)n2)cc1`, which Potency is on record?
**A.** 23.2 µM (active)

**Q.** Which Potency does the source give for `c1cc(CNc2ccnc(-c3ccc4c(c3)OCO4)n2)ccn1` here?
**A.** 16.4 µM (active)

**Q.** For `COc1ccc(CNc2ccnc(-c3cccc(OC)c3)n2)cc1`, which Potency is on record?
**A.** 23.2 µM (active)

**Q.** With `Clc1ccc(Nc2nccc(-c3ccc4c(c3)OCO4)n2)cc1` as the compound, how does the Potency read?
**A.** 0.368 µM (active)

**Q.** Which Potency does the source give for `c1cncc(CNc2ccnc(-c3ccc4[nH]ncc4c3)n2)c1` here?
**A.** 0.146 µM (active)

**Q.** `c1nc(NCC2CC2)c2cc(-c3ccc4c(c3)OCO4)ccc2n1` was tested. Which Potency did it give?
**A.** 0.0328 µM (active)

**Q.** With `COc1cccc(Nc2ncc3ncc(=O)n(CCc4ccccc4)c3n2)c1` as the compound, how does the Potency read?
**A.** 0.0923 µM (active)
